# A selection: hits, their analogues and other compounds. The true share with any hit is near 1.6%.
# EphB4 ephrin blk – antagonists of human EphB4-ephrin-B2 interaction | P54760 | EphB4 LBD / TNYL-RAW-Alexa532 peptide, fluorescence polarization | inhibition, % at 7 µM | hit rate 0.15% among 97,000 | AID 720;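 active = inhibition above the screen-wide mean inhibition plus 3 SD, cut at about 15% in these data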;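 note: 0% = DMSO wells and 100% = excess unlabeled TNYL-RAW peptide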
# Target sequence (P54760 whole entry, looked up, the tested form may be a part): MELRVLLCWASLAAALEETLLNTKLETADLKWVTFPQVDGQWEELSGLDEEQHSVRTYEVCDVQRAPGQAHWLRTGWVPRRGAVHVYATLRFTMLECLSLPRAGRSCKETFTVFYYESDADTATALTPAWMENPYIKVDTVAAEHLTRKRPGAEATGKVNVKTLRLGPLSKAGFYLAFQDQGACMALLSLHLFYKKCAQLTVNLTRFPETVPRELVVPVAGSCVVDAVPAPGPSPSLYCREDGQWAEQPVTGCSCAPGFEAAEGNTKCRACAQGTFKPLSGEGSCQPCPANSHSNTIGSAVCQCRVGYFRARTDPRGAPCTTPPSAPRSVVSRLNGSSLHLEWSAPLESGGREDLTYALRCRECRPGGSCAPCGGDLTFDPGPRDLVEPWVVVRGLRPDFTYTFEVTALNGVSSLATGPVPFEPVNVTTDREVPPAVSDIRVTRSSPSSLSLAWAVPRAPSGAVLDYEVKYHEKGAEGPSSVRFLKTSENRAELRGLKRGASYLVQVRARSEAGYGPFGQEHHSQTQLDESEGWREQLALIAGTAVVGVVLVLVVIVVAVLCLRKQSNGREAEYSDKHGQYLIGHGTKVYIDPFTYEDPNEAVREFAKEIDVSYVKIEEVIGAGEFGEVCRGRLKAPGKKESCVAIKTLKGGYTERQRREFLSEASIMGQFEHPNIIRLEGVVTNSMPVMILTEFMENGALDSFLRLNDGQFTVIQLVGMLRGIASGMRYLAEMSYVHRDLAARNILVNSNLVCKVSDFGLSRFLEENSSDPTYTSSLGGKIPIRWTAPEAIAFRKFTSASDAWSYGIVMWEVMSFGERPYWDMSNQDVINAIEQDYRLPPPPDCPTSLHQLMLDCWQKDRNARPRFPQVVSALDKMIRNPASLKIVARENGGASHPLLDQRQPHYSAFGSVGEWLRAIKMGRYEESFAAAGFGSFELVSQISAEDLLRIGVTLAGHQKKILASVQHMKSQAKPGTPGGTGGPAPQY
# sEH act – activators of human soluble epoxide hydrolase; P34913; purified human sEH enzymatic activity, activator screen; activation, % at 2 µM; hit rate 0.04% among 91,000; AID 717; in the data active = activation above about 37%
# sEH inhibitor – soluble epoxide hydrolase (human) inhibition. P34913. recombinant human sEH enzymatic activity assay. inhibition, % at 2 µM. hit rate 0.34% among 91,000. AID 707; in the data active = inhibition above about 80%
# PLAP act – activates human placental alkaline phosphatase. P05187. hit rate 1.2% among 96,000. activation fold at 20 µM. purified PLAP enzyme, luminescent substrate read-out; hits give high values. AID 696; in the data active = activation fold above about 2
# LYP act – activators of human LYP (PTPN22) phosphatase; Q9Y2R2; recombinant LYP, DiFMUP fluorescence; 0 = plate median, 100 = signal doubled; activation, % at 2 µM; hit rate 0.11% among 96,000; AID 697;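 active = activation at 2 µM above a set limit, the mean plus 5 SD, cut at about 37% in these data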
# LYP inh 2 – LYP (human) phosphatase inhibition; AID 640; recombinant LYP catalytic domain, DiFMUP fluorescence; hit rate 0.21% among 96,000; inhibition, % at 2 µM;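 active = inhibition at 2 µM at or above a set limit, the screen mean plus 3 SD, cut at about 24% in these data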;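 note: 0% = DMSO with enzyme and 100% = enzyme fully blocked by orthovanadate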
# PTPN22 act conf – LYP (PTPN22) phosphatase activation confirmation | 100 tested, under 10 active | AID 1031 | shares compounds with LYP act | activation, % at 2 µM | Recombinant LYP, DIFMUP fluorescence; zero set by plate's median compound well; call rule not given here
# * = called active by the depositor; / = not tested or not shown; [ ] = remark or other dose.
SMILES,EphB4 ephrin blk,sEH act,sEH inhibitor,PLAP act,LYP act,LYP inh 2,others
CC1(c2ccc(Cl)c(Cl)c2)NC(=S)N2C1NC(=S)N2c1ccccc1 (stereo unspecified),-1,5,-4,1.3,-5,2,
Cc1[nH]nc2c1C(c1cccc(O)c1)C1=C(CC(C)(C)CC1=O)N2 (stereo unspecified),-1,6,-6,1.5,-9,9,
Cc1c(-c2nc(N)nc(Nc3ccccc3)n2)oc2ccccc12,-10,-2,1,1.3,37*,-37,PTPN22 act conf=-1
O=C(O)c1nc(N2CCOCC2)nc(N2CCOCC2)n1,5,-4,9,/,-6,7,
CCn1c(CSc2nnc(-c3cccnc3)n2-c2ccccc2C)nc2cc(C(=O)O)ccc21,30*[fluorescence artefact?],5,-5,1.4,0,4,
CNC(=S)NNC(=O)Cc1ccc(OC)c(OC)c1,-1,6,-6,2.1*,13,-11,
CCCCCN(C(=O)COC(=O)c1ccc(Br)o1)c1c(N)n(CCCC)c(=O)[nH]c1=O,2,0,-2,0.9,0,-1,
Cc1sc2nc(SCC(=O)NCc3ccco3)n(Cc3ccccc3)c(=O)c2c1C,-1,1,-2,1,14,-11,
COC(=O)Cc1[nH]nc2c1C(c1c[nH]c3ccccc13)C(C#N)=C(N)O2 (stereo unspecified),0,0,-1,1,-10,11,
C=CCn1c(SCC(=O)Nc2c(C)nn(Cc3ccccc3)c2C)nnc1C(O)c1ccccc1 (stereo unspecified),-5,5,-7,1.3,43*,-49,PTPN22 act conf=-1
COc1cccc(C2C(C(=O)c3cccs3)=C(O)C(=O)N2CCCn2ccnc2)c1OC (stereo unspecified),/,/,/,1.6,/,/,
CSc1nnc(-c2sc3cc(C(F)(F)F)cnc3c2-c2ccccc2)n1C,-2,8,-8,2*,5,-4,
Cn1nc(-c2ccc(Cl)cc2)nc2c(=O)n(C)c(=O)nc1-2,0,7,-8,0.9,-44,45*,
Cc1cc(F)ccc1NCc1cccnc1,-1,1,0,1.1,38*,-36,PTPN22 act conf=6
CCCc1cc(N2CCCC(C(=O)NCC)C2)n2ncnc2n1 (stereo unspecified),-5,-1,2,0.8,1,-3,
Cc1nc(C)c(C(=O)OCC(=O)N2CCN(c3ccccc3)CC2)s1,-11,-6,6,1.5,40*,-37,PTPN22 act conf=4
COC(=O)C1=C(CSc2nncn2C)NC(=O)NC1c1ccc(F)cc1 (stereo unspecified),0,8,-6,0.8,50*,-46,PTPN22 act conf=6
CN(C)/C=C/C(=O)c1ccc(F)cc1,-2,-1,3,1,-23,26*,
Cc1ccc(-c2nnc(CSc3nnc(COc4cccc5ccccc45)n3-c3ccccc3)o2)cc1,-4,0,-1,1.9,-33,33*,
CCC(C)OC(=O)C1C(c2ccccc2)C(C(=O)O)C1c1ccccc1 (stereo unspecified),0,29,-32,1.1,40*,-38,PTPN22 act conf=-10
O=C(CCc1ccccc1)Nc1ncn[nH]1,-12,7,-5,2.6*,6,-7,
C=CCn1c(SCC(=O)Nc2nc(C)cs2)nnc1C(CO)NC(=O)c1ccccc1 (stereo unspecified),-3,-1,6,1.2,-4,3,
c1ccc2c(c1)ncn2Cc1nnc2sc(-c3ccncc3)nn12,0,4,-3,1.2,51*,-56,PTPN22 act conf=7
Cc1ccc(O)c(-c2cc(C(=O)NCc3ccncc3)[nH]n2)c1,0,5,-4,2.9*,0,-1,
CCCCn1c(SCC(=O)Nc2ccc3c(c2)OCO3)nc2c1c(=O)n(C)c(=O)n2C,-1,-4,3,1,6,-6,
SMILES,EphB4 ephrin blk,sEH act,sEH inhibitor,PLAP act,LYP act,LYP inh 2,others
CCn1c2ccccc2c2cc(Nc3cc(C)nc4ncnn34)ccc21,/,/,/,1.6,/,/,
O=S(=O)(c1cnc[nH]1)N1CCc2ccccc21,/,/,/,0.8,/,/,
CSc1cccc(NC(=O)Nc2ccc(Cl)cc2)c1,0,-82,82*,1,18,-15,
Cc1cc(C)c(O)c(-c2cc(C(=O)NCc3ccccc3)[nH]n2)c1,3,-2,0,1.1,2,-3,
Cc1cccc2c(C(=O)O)c3c(nc12)CCCCC3,17*,11,-8,1,2,-6,
Cc1ccc(NC(=O)CN2C(=O)S/C(=C\c3cccn3-c3cccc(C(=O)O)c3)C2=O)c(C)c1,-9,0,1,1.6,-48,50*,
CCNc1ccc2noc3c2c1C(=O)c1ccccc1-3,95*[fluorescence artefact?],11,-8,/,-11,13,
CC(=O)Nc1ccc(SCC(=O)OCC(=O)NC(=O)NCc2ccco2)cc1,16*,10,-7,0.9,6,-5,
CCOc1ccc(NC(=O)c2ccc(F)c(S(=O)(=O)N3CCN(c4ccccn4)CC3)c2)cc1,4,-86,86*,1,-2,0,
c1ccc(-c2nn3c(Cn4cnc5ccccc54)nnc3s2)cc1,2,4,-1,1,0,-1,
COCCCNC(=O)c1ccc(CS(=O)(=O)Cc2cccc(C)c2)o1,-2,/,/,1,37*,-41,PTPN22 act conf=8
Cc1ccc(CCNC(=O)C2CCCN(c3nc4ccccc4o3)C2)cc1 (stereo unspecified),-12,/,/,1,5,-8,
CC(C)[C@H](N)c1nnc(SCC(=O)c2ccc(Cl)cc2)o1,-9,-1,1,0.9,-3,4,
Cc1ccccc1C(=O)NNC(=O)Cc1cccc2ccccc12,1,-1,-1,2*,2,-1,
COc1cc(OC)c(OC)cc1CNCCNC(=O)c1nonc1N,3,-2,3,1,-4,3,
CC(=O)N1CCc2cc(S(=O)(=O)NCCN3CCC(C)CC3)ccc21,-1,14,-12,1.3,6,-4,
CC1=CC(C)(C)N2C(=O)C3(N=C(N)NC(Nc4ccccc4)=N3)c3cc(C)cc1c32 (stereo unspecified),3,3,-2,2.1*,-1,-2,
CCNc1c2c3c(cccc3n(C)c1=O)C(=O)c1ccccc1-2,26*,/,/,0.9,7,-9,
COc1ccc(-c2nc3nc(C)cc(=O)n3[nH]2)cc1,-1,-5,3,1,8,-9,
CNCc1ccccc1OCC(=O)Nc1ccccc1OC,-3,2,-2,0.8,-17,19,
CCC(C)(C)NC(=O)C(c1ccc(C)cc1)N(Cc1ccco1)C(=O)CCC(=O)Nc1nccs1 (stereo unspecified),1,0,-2,0.9,-8,10,
CCOc1ccc(CN2CCNC(=O)C2CC(=O)OC)cc1 (stereo unspecified),-7,13,-14,1.1,37*,-38,PTPN22 act conf=-5

# Screening results (PubChem BioAssay)
